# Reference: PubChem BioAssay (NCATS)
# Inconclusive results are not listed. Where a call stands in place of a potency, no number is given. Activity calls are given as the source filed them. Calls come from the whole dose curve; as a rule, active = well fitted curve in the direction sought with a large enough effect; inconclusive = small, poorly fitted or top-dose-only effect, or another doubt; inactive = no such curve, though single readings can be large; an effect the other way counts as inactive or inconclusive.
# Tests used:
# [1] = target: Alpha-galactosidase (Coffea arabica) (UniProt Q42656); assay: Counterscreen for Glucocerebrosidase Inhibitors: qHTS Assay for Coffee Bean alpha-Galactosidase at pH 5.9 (AID 998)
# Sequence of Alpha-galactosidase (Coffea arabica) (Q42656 whole entry, looked up): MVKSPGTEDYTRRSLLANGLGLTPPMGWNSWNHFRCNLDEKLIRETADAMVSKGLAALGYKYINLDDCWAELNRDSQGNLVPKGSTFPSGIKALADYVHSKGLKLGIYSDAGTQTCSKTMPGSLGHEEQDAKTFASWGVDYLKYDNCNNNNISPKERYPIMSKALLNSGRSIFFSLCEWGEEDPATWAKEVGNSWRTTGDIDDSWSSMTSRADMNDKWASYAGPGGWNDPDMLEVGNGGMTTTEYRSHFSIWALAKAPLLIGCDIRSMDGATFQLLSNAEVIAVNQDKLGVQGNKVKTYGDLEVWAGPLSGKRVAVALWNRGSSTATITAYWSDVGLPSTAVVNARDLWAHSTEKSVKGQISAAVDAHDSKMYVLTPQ
# Summary of the method: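 Green coffee bean enzyme (2 nM) with 4-methylumbelliferyl alpha-D-galactopyranoside (80 uM) in 50 mM citric acid, 0.005% Tween-20, pH 5.9, 20 min at room temperature; compounds 0.7 nM–77 uM. Stopped at pH 10, fluorescence Ex365/Em440; Hill-fit AC50.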
# [2] = Cell Viability - LYMP2-024 (AID 988); note: nearly all actives have a fitted effect of over 60% in size
# Summary of the method: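 Human lymphoblastoid cells (2500/well) in complete medium were preincubated 5 hr at 37 C, then exposed to compounds for 24 hr at 37 C. Intracellular ATP was read by CellTiter-Glo luminescence; AC50 from Hill-equation fits of concentration-response data.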
# [3] = Cell Viability - LYMP2-026 (AID 989); note: nearly all actives have a fitted effect of over 50% in size
# Summary of the method: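 Human lymphoblastoid cells (2500/well) in complete medium were preincubated 5 hr at 37 C, then exposed to compounds for 24 hr at 37 C. Cellular ATP was read by CellTiter-Glo luminescence; AC50 from Hill-equation fits of concentration-response data.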
# [4] = Cell Viability - LYMP1-002 - Assay at 24 hr (AID 993)
# Summary of the method: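 Human lymphoblastoid LYMP1-002 cells, 2500/well in complete medium, were treated with compounds for 24 h at 37 C; intracellular ATP was read by CellTiter-Glo luminescence. AC50 values came from Hill-equation fits of qHTS concentration-response data.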
# [5] = Cell Viability - LYMP1-002 - Assay at 40 hr (AID 994); note: nearly all actives have a fitted effect of over 60% in size
# Summary of the method: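 Human lymphoblastoid cells, 2500/well in complete medium, were preincubated 5 hr at 37 C, then exposed to compounds for 40 hr at 37 C. Intracellular ATP was read by CellTiter-Glo luminescence after 30 min at room temperature; AC50 from Hill-equation fits.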
smiles,measurement,setting,value
CN1C(C)(C)CCCC1(C)C,outcome,[1],inactive
C[N+](C)(C)CCOC(N)=O,outcome,[1],inactive
Oc1ccc(Cl)cc1,outcome,[2],inactive
same,outcome,[3],inactive
same,Potency,[4],inactive
same,Potency,[5],inactive
O=C1NCC2(CCN(CCc3ccccc3)CC2)O1,outcome,[1],inactive
Cc1nc2c([nH]1)c(=O)n(C)c(=O)n2Cc1ccco1,outcome,[1],inactive
CCN(CC)CCOC(=O)c1ccc(N)cc1,outcome,[1],inactive
Nc1ccccc1,outcome,[2],inactive
same,outcome,[3],inactive
same,Potency,[4],inactive
same,Potency,[5],inactive
Cc1cnc(NC(=O)C2=C(O)c3ccccc3S(=O)(=O)N2C)s1,outcome,[1],inactive
COC(=O)C(c1ccccc1)C1CCCCN1 (stereo not given),outcome,[3],inactive
same,Potency,[4],inactive
same,Potency,[5],inactive
CC(C)NC(C)C,outcome,[2],inactive
same,outcome,[3],inactive
same,Potency,[4],inactive
same,Potency,[5],inactive
CCN1CCC[C@H]1CNC(=O)c1cc(S(N)(=O)=O)ccc1OC,outcome,[1],inactive
NC(N)=Nc1nc(CSCC/C(N)=N/S(N)(=O)=O)cs1,outcome,[1],inactive
CN=C(NC#N)NCCSCc1nc[nH]c1C,outcome,[1],inactive
COc1ccc2[nH]cc(CCNC(C)=O)c2c1,outcome,[1],inactive
CN1C[C@H](C(=O)N[C@]2(C)O[C@@]3(O)[C@@H]4CCCN4C(=O)[C@H](Cc4ccccc4)N3C2=O)C=C2c3cccc4[nH]cc(c34)C[C@H]21,outcome,[3],inactive
same,Potency,[4],inactive
same,Potency,[5],inactive
CCO/C([O-])=N/c1c[n+](N2CCOCC2)no1,outcome,[1],inactive
C[C@]12CCC(=O)C=C1CC[C@@H]1[C@@H]2CC[C@@]2(C)[C@H]1CC[C@]2(C)O,outcome,[2],inactive
same,outcome,[3],inactive
same,Potency,[4],inactive
same,Potency,[5],inactive
CCN(CC)C(=O)c1ccc(O)c(OC)c1,outcome,[1],inactive
CC(=O)c1ccc(S(=O)(=O)NC(=O)NC2CCCCC2)cc1,outcome,[1],inactive
C[C@H](CS)C(=O)N1CCC[C@H]1C(=O)O,outcome,[1],inactive
CC(=O)OCC(=O)[C@@]1(O)CC[C@H]2[C@@H]3CCC4=CC(=O)CC[C@]4(C)[C@H]3C(=O)C[C@@]21C,outcome,[1],inactive
Cc1scc2c1N(C(=O)CN1CCN(C)CC1)c1ccccc1NC2=O,outcome,[1],inactive
Clc1cccc(Cl)c1NC1=NCCN1,outcome,[1],inactive
NC(=O)c1cnccn1,outcome,[1],inactive
COc1ccc(C2CNC(=O)C2)cc1OC1CCCC1 (stereo not given),outcome,[1],inactive
CCC(C)(C)c1ccc(O)cc1,outcome,[2],inactive
same,outcome,[3],inactive
same,Potency,[4],inactive
same,Potency,[5],inactive
CCN(CC)CCNC(=O)c1cc(S(C)(=O)=O)ccc1OC,outcome,[1],inactive
CN1CCN(CCC=C2c3ccccc3Sc3ccc(S(=O)(=O)N(C)C)cc32)CC1,outcome,[1],inactive
Nc1ccccc1C(=O)O,outcome,[2],inactive
same,outcome,[3],inactive
same,Potency,[4],inactive
same,Potency,[5],inactive
NC(=O)N1c2ccccc2C=Cc2ccccc21,outcome,[1],inactive
CCN(CC)CCNC(=O)c1ccc(N)cc1,outcome,[1],inactive
CN(C)C(=O)Oc1ccc[n+](C)c1,outcome,[1],inactive
C[C@]1(O)CC[C@H]2[C@@H]3CCC4=CC(=O)CC[C@]4(C)[C@@]3(F)[C@@H](O)C[C@@]21C,outcome,[2],inactive
same,outcome,[3],inactive
same,Potency,[4],inactive
same,Potency,[5],inactive
Cc1ccc(Cl)c(Nc2ccccc2C(=O)O)c1Cl,outcome,[1],inactive
CC(C)(C)NC[C@H](O)COc1nsnc1N1CCOCC1,outcome,[1],inactive
